Compounds with a hit are over-represented: about 20% of the library has one in this group of screens.
Shiga toxin inh: inhibitors of Shiga toxin in Vero cells; Vero cells, Shiga toxin protein synthesis inhibition reporter; AID 2315; inhibition, % at 38.7 µM; actives 9.2% (n = 290,000); in the data active = inhibition mostly above about 28%, no sharp cut-off; inactive = mostly below about 43%; note: 0% is about no effect
CHX counter: affects cycloheximide protein synthesis inhibition readout, counter-screen; AID 2314; max response, %; cell reporter, cycloheximide protein synthesis inhibition counterscreen; actives 12% (n = 300,000); in the data active = max response mostly above about 13%, no sharp cut-off; inactive = mostly below about 14%; note: read at 38.3 µM for the half of the compounds with a filed dose; 0% is about no effect
Pf growth 96h: P. falciparum growth inhibition at 96 hour, primary screen for plastid delayed-death inhibitors; AID 504834; Potency, µM (top dose mostly 28.7 µM), inactives show at the top dose activity change, negative = inhibition, actives largely listed as inhibitors; P. falciparum luciferase reporter growth, 96 h; actives 6.9% (n = 320,000); note: potency is the fitted concentration of half-maximal effect; % is set by controls: 0 for no effect and ±100 for the full control effect
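P. falciparum expressing integrated firefly luciferase, in erythrocytes at 2% hematocrit, 0.05% parasitemia, incubated with compounds 96 h at 37 C, 5% CO2. Growth inhibition read as loss of luminescence; two-generation exposure targets delayed-death apicoplast inhibitors.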
Pf growth 48h: P. falciparum growth inhibition at 48 hours (one generation); AID 504832; actives 5.9% (n = 310,000); Potency, µM (series often up to 28.7 µM), for inactives: at the top dose activity change, negative = inhibition, usual class: inhibitors; P. falciparum luciferase growth in erythrocytes, 48 h; note: potency is the fitted concentration of half-maximal effect; % is set by controls: 0 for no effect and ±100 for the full control effect
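Read-out is firefly luciferase luminescence from an integrated reporter in P. falciparum, so falling signal marks reduced parasite growth. Infected erythrocytes were at 2% hematocrit and 0.1% parasitemia (final) in Albumax-supplemented RPMI 1640.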
HCMV antiviral: inhibitors of human cytomegalovirus; HFF cells, HCMV-luciferase reporter, 72 h; hits give low values; activity change, negative = inhibition, % at 57.5 µM; actives 4.5% (n = 410,000); in the data active = activity change below about -60%; inconclusive = no clear call, values can overlap the other calls; inactive = above about -39%; note: % is set by controls: 0 for no effect and ±100 for the full control effect
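Screen run at 2 compound doses on HFFs infected with reporter HCMV, MOI 1 PFU/cell. Luciferase activity from cell lysates at 72 h post infection gave inhibition relative to buffer-only and Salinomycin wells.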
* marks the source's active call; other numbers are inactive results; ? = inconclusive; / = no result given. Unless noted, calls come from the whole dose curve; as a rule, active = well fitted inhibition curve with a large enough effect; inconclusive = small, poorly fitted or top-dose-only effect, or another doubt; inactive = no such curve, though single readings can be large or run the other way.

SMILES	Shiga toxin inh	CHX counter	Pf growth 96h	Pf growth 48h	HCMV antiviral
O=C(CN1CCCC1)Nc1ccccc1Cl	-2	5	6%	/	-4
Cc1cc(/C=N/NC(=O)c2ccsc2)c(C)n1-c1cnccn1	87*	42*	27%	16%	-35
COC(=O)c1ccc(OCC2c3cc(OC)c(OC)cc3CCN2C(=O)COc2ccc(Cl)cc2)cc1 (centres undefined)	/	/	/	/	14
Nc1c(C(=O)NCCc2ccc(Cl)cc2)sc2ccc(S(=O)(=O)N3CCCCC3)cc12	-5	-2	?	10µM*	?
COC(=O)C1=CN(c2ccc(F)cc2)C=C(C(=O)OC)C1c1ccc([N+](=O)[O-])cc1	-7	-2	9.3µM*	7.4µM*	-7
COc1ccccc1OCc1nnc(SCC(=O)Nc2nnc(C3CC3)s2)n1C	-13	-1	17%	-6%	-32
O=C(CN1C(=O)c2ccccc2S1(=O)=O)c1ccccc1Cl	-21	-5	-7%	-61%	-86*
FC(F)(F)c1cc(Cl)c2nc(-c3ccccc3)c(Cc3ccsc3)n2c1	/	/	/	/	-5
NCCc1ccn[nH]1	/	/	-3%	-1%	-67*
Cn1c(/C(C#N)=C/c2cccc(O)c2)nc2ccccc21	74	43*	0%	?	-18
COc1cccc(CNC(=O)c2cc(S(=O)(=O)N3CCCC3)cn2C)c1	-6	-1	12µM*	13µM*	6
O=C(O)C1CCCCN1S(=O)(=O)c1ccc(Cl)s1 (centres undefined)	-16	0	9.3µM*	/	14
CCCn1nnc(NC(=S)NC(=O)c2ccccc2OC)n1	/	/	/	/	32
O=C(CCSc1nnc(-c2ccncc2)o1)Nc1ccccc1	-9	-4	-20%	19%	2
C#CCOCCOCCOCCNc1nc(N2CCN(C(=O)CCCCCCCCCCNC(=O)[C@H](CO)n3cc(CCCSC)nn3)CC2)nc(N2CCN(C(=O)CCCCCCCCCCNC(=O)[C@H](CCCCN)n3cc(CCO)nn3)CC2)n1	/	/	/	/	3
COc1ccccc1NC(=O)c1oc2ccccc2c1NC(=O)c1ccccc1C(F)(F)F	/	/	/	/	9
N#C/C(=C\c1c(N2CCCCCC2)nc2ccccn2c1=O)C(=O)NCc1ccco1	41	38*	?	?	?
CCOC(=O)C1=C(C(=O)OCC)C2N(Cc3ccc(C#N)cc3)c3ccccc3[C@@]23C[C@@H](C(=O)OC)N(S(=O)(=O)c2ccc(OC)cc2)C3=N1 (some centres undefined)	/	/	/	/	-4
CC1(C)CC(=O)c2cnc(NC(=O)c3ccco3)nc2C1	84*	20	89%	-5%	18
CC(O)c1nc2ccccc2n1CC(=O)Nc1ccc2c(c1)OCCO2 (centres undefined)	27	27*	28%	51%	?
COC(=O)[C@@]12CCCCN1[C@H](c1ccc(-c3ccc(Cl)c(Cl)c3)c(OC)c1)[C@@H]1C(=O)N(C)C(=O)[C@@H]12	/	/	/	/	15
Cc1nc2cc(-c3cccc(F)c3)nn2c(N2CCN(C(=O)c3ccco3)CC2)c1C	94*	61*	?	/	-2
CN1CCN(C(=O)c2cc3nc(-c4ccc(F)cc4)cc(C(F)(F)F)n3n2)CC1	-3	-7	?	/	-15
Cc1ccc(C)c(S(=O)(=O)Nc2ccc(C(=O)N3CCOCC3)cc2)c1	/	/	/	/	-20
CCCCCS(=O)(=O)c1oc(-c2cccs2)nc1S(=O)(=O)c1ccc(C)cc1	/	/	/	/	-88*
SMILES	Shiga toxin inh	CHX counter	Pf growth 96h	Pf growth 48h	HCMV antiviral
Cc1ccc(C(=O)N/C(=C/c2ccco2)C(=O)Nc2cccc(C(=O)O)c2)cc1	28	22*	?	-8%	24
c1ccc(N2CCN(c3nnc(Cc4cccnc4)c4ccccc34)CC2)nc1	-11	-2	-10%	7.4µM*	?
O=S(=O)(c1ccc(NC(=S)N/N=C/c2c3ccccc3cc3ccccc23)cc1)N1CCOCC1	27	9	?	3.3µM*	-95*
CC(C)CC(COCc1ccc(Cl)cc1)N1CCN(C(=O)c2ccc(Cl)cc2Cl)CCC1=O (centres undefined)	13	5	?	10µM*	2
COc1cccc(C(=O)N(Cc2ccc(C)o2)C2CCS(=O)(=O)C2)c1 (centres undefined)	/	/	/	/	22
O=C(CSc1nnc(-c2csc3c2CCCC3)o1)Nc1ccccc1	55*	58*	-37%	/	76
Cc1ccc(C)n1-c1ccc(C(=O)NN=C2CCCC2)cc1	26	8	-17%	11%	-18
COc1ccc(NC(=O)C2Cc3c(-c4ccccc4Oc4ccccc4)ccnc3O2)cc1 (centres undefined)	/	/	/	/	-19
COc1ccc(C(=O)N(C)C2CCCCC2)cc1S(=O)(=O)N1CCOCC1	/	/	?	?	-14
CN(Cc1ccccc1)c1ncc(C=O)s1	-2	-2	18%	59%	-63*
CCCCn1c(N)c(N(CCOC)C(=O)C2CC(=O)N(c3cccc(SC)c3)C2)c(=O)[nH]c1=O (centres undefined)	/	/	4%	2%	-7
COc1ccc(N2C(=O)N3[C@H](c4cccc(C)c4)[C@@H]4C(=O)N(Cc5ccccc5)C(=O)[C@@H]4[C@]3(Cc3ccccc3)C2=O)cc1	0	5	4.7µM*	?	-24
COc1ccc(C(=O)NC(=S)Nc2cccc3ncccc23)cc1[N+](=O)[O-]	-4	-2	?	?	-23
CCc1ccc(O)c(N=Cc2cccc(C)c2O)c1	47	27*	?	?	13
CCN(CC)c1ccc(/C=N/Nc2cccc(C)c2)c(O)c1	21	2	?	-4%	23
COC(=O)c1c(-c2ccc(OC)c(OC)c2)csc1N	-11	-1	-29%	?	19
COc1cccc(NC(=O)C2(C)CCCN2C(=O)C(C)C)c1 (centres undefined)	/	/	/	/	-29
COc1ccc(S(=O)(=O)N2CCCCCC2)cc1C(=O)N1CCN(c2ccccc2C)CC1	/	/	5.9µM*	12µM*	7
CN(C(=O)c1ccco1)c1nnc(C23CC4CC(CC(C4)C2)C3)s1	83*	57*	-98%	?	-1
COc1ccccc1OCCCCOc1ccccc1F	75	34*	34%	27%	39
COCCNC(=O)C(=O)NCC(c1cccnc1)N1CCN(c2ccccc2OC)CC1 (centres undefined)	/	/	/	/	-7
COc1ccc(C(c2c(NC(C)=O)sc3c2CCCC3)N2CCN(CCO)CC2)cc1OC (centres undefined)	3	0	?	4.7µM*	130
COc1cccc(NC(=O)c2nnn(CC(=O)Nc3cc(C)cc(C)c3)c2N)c1	-9	9	38%	42%	?
Cc1nc(N2CCN(S(=O)(=O)c3ccccc3C#N)CC2)c2c(-c3ccccc3)csc2n1	/	/	?	10µM*	-74*
O=C(Nc1ccc(Cl)cn1)c1ccc(COCC(F)(F)C(F)F)o1	67*	18*	/	44%	-2
Cc1csc(SCC(=O)Nc2nc3ccccc3s2)n1	65*	32*	/	69%	34
